According to PubChem BioAssay (Tox21):
Active and inactive are the calls of the source. Unless noted, calls come from the whole dose curve; as a rule, active = well fitted curve in the direction sought with a large enough effect in the repeat runs; inconclusive = weak or mixed curves; inactive = no such curve, though single readings can be large; an effect the other way counts as inactive or inconclusive.

Key:
[1] = qHTS assay to identify small molecule antagonists of the glucocorticoid receptor (GR) signaling pathway - cell viability counter screen (AID 720693); note: nearly all actives have a fitted effect of over 55% in size; note: potency is the fitted concentration of half-maximal effect
[2] = qHTS assay for identifying genotoxic compounds that show differential cytotoxicity against isogenic chicken DT40 cell lines with known DNA damage response pathways - wild type cell line (AID 743012); note: nearly all actives have a fitted effect of over 60% in size; note: potency is the fitted concentration of half-maximal effect
In short: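 Cytotoxicity in repair-proficient parental chicken DT40 cells serves as the comparator for Rad54/Ku70- and Rev3-deficient lines. Cells were exposed to compounds for 40 h at 37 C/5% CO2, and ATP-based luminescence (CellTiter-Glo) measured viability.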

[3] = qHTS assay for identifying genotoxic compounds that show differential cytotoxicity against isogenic chicken DT40 cell lines with known DNA damage response pathways - Rev3 mutant cell line (AID 743014); note: nearly all actives have a fitted effect of over 55% in size; note: potency is the fitted concentration of half-maximal effect
[4] = qHTS assay for identifying genotoxic compounds that show differential cytotoxicity against isogenic chicken DT40 cell lines with known DNA damage response pathways - Rad54/Ku70 mutant cell line (AID 743015); note: nearly all actives have a fitted effect of over 60% in size; note: potency is the fitted concentration of half-maximal effect
[5] = qHTS assay to identify small molecule antagonists of the androgen receptor (AR) signaling pathway - cell viability counter screen (AID 743033; note: nearly all actives have a fitted effect of over 45% in size; note: potency is the fitted concentration of half-maximal effect)
[6] = qHTS assay to identify small molecule antagonists of the androgen receptor (AR) signaling pathway using the MDA cell line - cell viability counter screen (AID 743041; note: nearly all actives have a fitted effect of over 45% in size; note: potency is the fitted concentration of half-maximal effect)
In short: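 qHTS viability read-out; MDA-kb2 AR-luc; R1881-stimulated; 16 h exposure at 37C, 0% CO2; CellTiter-Fluor, 30 min; fluorescence intensity.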

[7] = qHTS assay to identify small molecule antagonists of the thyroid receptor (TR) signaling pathway (AID 743065); note: nearly all actives have a fitted effect of over 55% in size; note: potency is the fitted concentration of half-maximal effect
In short: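 GH3.TRE-Luc rat pituitary cells carrying two TR response elements driving luciferase were plated for 4 h, given compound plus 1 nM T3 (final), and incubated 23.5 h at 37 C. ONE-Glo luminescence measured reporter inhibition; CellTiter-Fluor fluorescence tracked cytotoxicity.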

[8] = target: Estrogen receptor (Homo sapiens) (UniProt P03372); experiment: qHTS assay to identify small molecule antagonists of the estrogen receptor alpha (ER-alpha) signaling pathway (AID 743069; active = well fitted curve in the direction sought with a large enough effect in the signal ratio in the repeat runs, not every such curve was filed as active; inconclusive = weak or mixed curves, or effect the other way; inactive = no such curve, though single readings can be large or run the other way; the % refers to the signal ratio; note: potency is the fitted concentration of half-maximal effect)
Sequence of Estrogen receptor (Homo sapiens) (P03372 whole entry, looked up): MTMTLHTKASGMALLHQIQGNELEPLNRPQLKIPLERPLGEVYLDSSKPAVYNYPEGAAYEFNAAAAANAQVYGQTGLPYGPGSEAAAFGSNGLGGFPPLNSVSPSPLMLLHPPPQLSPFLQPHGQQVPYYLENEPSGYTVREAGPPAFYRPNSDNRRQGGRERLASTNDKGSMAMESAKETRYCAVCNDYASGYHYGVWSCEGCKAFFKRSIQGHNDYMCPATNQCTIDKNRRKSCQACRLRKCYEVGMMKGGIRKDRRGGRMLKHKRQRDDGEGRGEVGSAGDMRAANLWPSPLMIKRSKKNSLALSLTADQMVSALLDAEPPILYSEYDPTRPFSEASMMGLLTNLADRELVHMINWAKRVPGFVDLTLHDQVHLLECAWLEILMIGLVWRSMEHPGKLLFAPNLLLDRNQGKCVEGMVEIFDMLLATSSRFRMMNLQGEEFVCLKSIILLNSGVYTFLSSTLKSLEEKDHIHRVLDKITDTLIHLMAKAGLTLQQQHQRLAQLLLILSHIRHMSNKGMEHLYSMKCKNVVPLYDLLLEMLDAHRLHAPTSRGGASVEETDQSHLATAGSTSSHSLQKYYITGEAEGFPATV
In short: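 Screening used a UAS-driven beta-lactamase reporter integrated into HEK293 cells expressing ER-alpha, stimulated with 17beta-estradiol alongside test compounds over 18 hr at 37C; signal came from LiveBLAzer B/G FRET fluorescence.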

[9] = qHTS assay to identify small molecule antagonists of the estrogen receptor alpha (ER-alpha) signaling pathway - cell viability counter screen (AID 743074; calls by dose curve; note: nearly all actives have a fitted effect of over 45% in size; note: potency is the fitted concentration of half-maximal effect)
[10] = qHTS assay to identify small molecule antagonists of the estrogen receptor alpha (ER-alpha) signaling pathway using the BG1 cell line (AID 743080; calls by dose curve;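 note: BG1 cells stimulated with 17beta-estradiol alongside compound; nearly all actives have a fitted effect of over 25% in size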; note: potency is the fitted concentration of half-maximal effect)
In short: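 Readout is ONE-Glo luminescence, taken 30 min at room temperature after reagent addition, preceded by a CellTiter-Fluor viability read; BG1-Luc-4E2 cells had received compound and 17beta-estradiol for 21.5 h at 37 C.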

[11] = target: Aromatase (Homo sapiens) (UniProt P11511); experiment: qHTS assay to identify aromatase inhibitors (AID 743083); note: nearly all actives have a fitted effect of over 55% in size; note: potency is the fitted concentration of half-maximal effect
Sequence of Aromatase (Homo sapiens) (P11511 whole entry, looked up): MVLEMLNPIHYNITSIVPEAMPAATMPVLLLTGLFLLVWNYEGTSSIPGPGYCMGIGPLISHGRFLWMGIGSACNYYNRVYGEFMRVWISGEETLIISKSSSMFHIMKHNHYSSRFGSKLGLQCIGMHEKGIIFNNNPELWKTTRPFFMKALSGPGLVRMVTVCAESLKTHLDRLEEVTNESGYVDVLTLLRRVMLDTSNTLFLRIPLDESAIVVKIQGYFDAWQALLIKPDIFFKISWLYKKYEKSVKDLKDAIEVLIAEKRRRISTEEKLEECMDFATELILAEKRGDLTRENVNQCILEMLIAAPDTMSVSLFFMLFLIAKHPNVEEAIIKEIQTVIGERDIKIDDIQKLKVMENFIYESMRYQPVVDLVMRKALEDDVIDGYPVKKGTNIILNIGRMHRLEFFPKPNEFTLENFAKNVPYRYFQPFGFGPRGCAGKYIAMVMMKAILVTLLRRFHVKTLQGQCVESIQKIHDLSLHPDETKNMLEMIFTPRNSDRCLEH

[12] = qHTS assay to identify small molecule antagonists of the thyroid receptor (TR) signaling pathway - cell viability counter screen (AID 743064); note: nearly all actives have a fitted effect of over 50% in size; note: potency is the fitted concentration of half-maximal effect
In short: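 Plate GH3.TRE-Luc cells; incubate 4 h at 37 °C; add compound, then T3 to 1 nM final; incubate 23.5 h; add CellTiter-Fluor; incubate 30 min at 37 °C, 5% CO2; read fluorescence.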

[13] = tested on: thyroid hormone receptor (rat, GH3 cells); experiment: qHTS assay to identify small molecule agonists of the thyroid receptor (TR) signaling pathway (AID 743066; calls by dose curve)
[14] = target: Estrogen receptor (Homo sapiens) (UniProt P03372); experiment: qHTS assay to identify small molecule agonists of the estrogen receptor alpha (ER-alpha) signaling pathway (AID 743075; calls by dose curve; note: potency is the fitted concentration of half-maximal effect)
[15] = qHTS assay to identify aromatase inhibitors - cell viability counter screen (AID 743084); note: potency is the fitted concentration of half-maximal effect
[16] = target: Androgen receptor (Homo sapiens) (UniProt P10275); experiment: qHTS assay to identify small molecule agonists of the androgen receptor (AR) signaling pathway using the MDA cell line (AID 743040; note: nearly all actives have a fitted effect of over 20% in size)
Sequence of Androgen receptor (Homo sapiens) (P10275 whole entry, looked up): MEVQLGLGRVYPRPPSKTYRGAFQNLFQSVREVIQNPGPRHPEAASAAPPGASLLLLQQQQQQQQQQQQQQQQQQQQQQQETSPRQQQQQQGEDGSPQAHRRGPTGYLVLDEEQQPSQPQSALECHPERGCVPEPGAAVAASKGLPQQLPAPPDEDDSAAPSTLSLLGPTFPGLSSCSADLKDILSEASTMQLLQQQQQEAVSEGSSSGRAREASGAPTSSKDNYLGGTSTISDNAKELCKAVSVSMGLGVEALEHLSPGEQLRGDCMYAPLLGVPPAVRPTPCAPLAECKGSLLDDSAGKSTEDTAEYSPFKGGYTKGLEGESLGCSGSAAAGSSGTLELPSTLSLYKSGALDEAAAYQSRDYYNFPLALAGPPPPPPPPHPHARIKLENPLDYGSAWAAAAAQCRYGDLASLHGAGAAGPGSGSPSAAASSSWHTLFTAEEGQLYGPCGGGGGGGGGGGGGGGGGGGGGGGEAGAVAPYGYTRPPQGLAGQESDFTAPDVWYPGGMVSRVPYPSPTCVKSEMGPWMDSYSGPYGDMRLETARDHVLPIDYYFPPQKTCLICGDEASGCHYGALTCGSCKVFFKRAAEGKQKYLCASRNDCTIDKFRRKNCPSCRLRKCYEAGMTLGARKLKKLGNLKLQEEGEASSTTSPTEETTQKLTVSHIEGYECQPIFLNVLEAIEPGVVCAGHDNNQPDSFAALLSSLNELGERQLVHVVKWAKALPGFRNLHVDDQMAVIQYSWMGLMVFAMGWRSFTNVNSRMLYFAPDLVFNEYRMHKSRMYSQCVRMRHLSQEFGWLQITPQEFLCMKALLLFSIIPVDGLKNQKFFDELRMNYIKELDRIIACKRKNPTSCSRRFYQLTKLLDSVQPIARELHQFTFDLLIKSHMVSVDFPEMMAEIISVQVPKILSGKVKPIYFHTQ
In short: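 Agonist activity is measured as luciferase luminescence in human MDA-kb2 cells whose MMTV reporter responds to both AR and GR. Compounds in DMSO incubate 16 h at 37C, 0% CO2, and ONE-Glo is read after 30 min.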

[17] = target: Androgen receptor (Homo sapiens) (UniProt P10275); experiment: qHTS assay to identify small molecule antagonists of the androgen receptor (AR) signaling pathway using the MDA cell line (AID 743042; note: nearly all actives have a fitted effect of over 55% in size; note: potency is the fitted concentration of half-maximal effect)
In short: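 MDA-kb2 cells (human breast carcinoma, stably carrying an MMTV-luciferase reporter responsive to AR and GR) were plated at 3,000 cells/well and preincubated 5 hr at 37C, then given compound plus R1881 agonist for 16 h. ONE-Glo luminescence was read.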

[18] = qHTS assay to identify small molecule antagonists of the estrogen receptor alpha (ER-alpha) signaling pathway using the BG1 cell line - cell viability counter screen (AID 743081);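 note: compound given together with 17beta-estradiol as the ER stimulus; nearly all actives have a fitted effect of over 45% in size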; note: potency is the fitted concentration of half-maximal effect
[19] = target: Androgen receptor (Homo sapiens) (UniProt P10275); experiment: qHTS assay to identify small molecule antagonists of the androgen receptor (AR) signaling pathway (AID 743035; active = well fitted inhibition curve with a large enough effect in the signal ratio in the repeat runs, not every such curve was filed as active; inconclusive = weak or mixed curves, or effect the other way; inactive = no such curve, though single readings can be large or run the other way; the % refers to the signal ratio; note: potency is the fitted concentration of half-maximal effect)
In short: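 Steps: seed AR-UAS-bla GripTite HEK293 cells, incubate 4 h at 37C; pin in test compound, then add agonist R1881; incubate 16 h at 37C; add LiveBLAzer B/G FRET substrate, 2 h at room temperature; read fluorescence.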

[20] = target: Estrogen receptor (Homo sapiens) (UniProt P03372); experiment: qHTS assay to identify small molecule agonists of the estrogen receptor alpha (ER-alpha) signaling pathway using the BG1 cell line (AID 743079); note: nearly all actives have a fitted effect of over 20% in size

Measured: Potency

CC1(c2ccc(Oc3ccccc3)cc2)OC(=O)N(Nc2ccccc2)C1=O (centres undefined)
inactive: [9]
active: [1] 22 µM | [2] 1.09 µM | [3] 0.869 µM | [4] 0.774 µM | [5] 24.7 µM | [6] 27.5 µM | [7] 1.94 µM | [8] 17.5 µM [inconclusive] | [10] 21.8 µM | [11] 61.5 µM

CCCN(CCC)c1c([N+](=O)[O-])cc(S(N)(=O)=O)cc1[N+](=O)[O-]
active: [1] 58.6 µM | [2] 2.06 µM | [3] 16.9 µM | [4] 22.1 µM | [5] 20.8 µM | [6] 51.8 µM | [12] 48.7 µM | [7] 30.6 µM | [9] 26.2 µM | [11] 33.1 µM | [15] 32.7 µM
inactive: [13] | [14]

Oc1c(Br)c(Br)c(Br)c(Br)c1Br
inactive: [1] | [2] | [3] | [4] | [16] | [17] | [14] | [18]

N#CCCSCCC#N
not listed: [6] | [20]
inactive: all other assays above

O=C(O)c1cc[c]([Hg][Cl])cc1
active: [3] 1.93 µM | [4] 1.54 µM | [5] 54.9 µM | [12] 17.2 µM | [7] 6.86 µM | [14] 49 µM [activator] | [11] 61.1 µM | [15] 61.1 µM
inactive: [1] | [2] | [6] | [13] | [8] | [9] | [18]

CCCCCCCCCCCCCCCCCCn1cc[n+](C)c1
inactive: [16] | [14]
active: [1] 24.4 µM | [2] 1.21 µM | [3] 0.963 µM | [4] 2.16 µM | [5] 13.7 µM | [19] 3.87 µM | [17] 7.65 µM | [12] 12.1 µM | [7] 5.42 µM | [8] 9.72 µM [inconclusive] | [9] 38.7 µM | [18] 30.5 µM | [11] 3.83 µM | [15] 21.6 µM

CC(C)CC(C)Nc1ccc(Nc2ccccc2)cc1 (centres undefined)
active: [1] 48.2 µM | [2] 26.8 µM | [3] 16.9 µM | [4] 15.1 µM | [5] 21.5 µM | [12] 42.5 µM | [7] 30.1 µM | [9] 48.2 µM | [18] 53.5 µM | [11] 53.5 µM | [15] 47.7 µM
inactive: [13] | [14]

O=C1c2ccccc2C(=O)C1C(=O)C(c1ccccc1)c1ccc(Cl)cc1 (centres undefined)
inactive: [16] | [13] | [14] | [20]
active: [1] 19.5 µM | [2] 27.3 µM | [3] 27.3 µM | [4] 21.7 µM | [5] 13.8 µM | [17] 15.4 µM | [12] 27.3 µM | [7] 15.4 µM | [8] 5.49 µM [inconclusive] | [9] 43.6 µM | [11] 54.5 µM

Clc1ccc(-c2ccc(Cl)c(Cl)c2Cl)c(Cl)c1Cl
not listed: [6] | [8] | [16] | [17] | [19]
inactive: all other assays above

CN(C)CCc1c[nH]c2cccc(O)c12
active: [2] 30.3 µM | [3] 60.5 µM | [4] 42.8 µM
inactive: [1] | [5] | [12] | [13] | [9] | [15]

N#CNC#N
inactive: [1] | [2] | [3] | [5] | [6] | [7] | [13] | [18] | [11] | [15]
active: [4] 61.8 µM
